# Assay results: PMC12136788
# Numbering of substitutions follows the chain as printed. In all, about 24,000 sequences were measured (“enrichment r”: median about 0.99, highest 2% from about 3.7 on). What follows is part of a selection rich in the highest values, with near analogues and random picks from the rest.
# T1: UNK ZnF1-3 (human, UniProt Q9C0B0 31-174)
# T1 sequence: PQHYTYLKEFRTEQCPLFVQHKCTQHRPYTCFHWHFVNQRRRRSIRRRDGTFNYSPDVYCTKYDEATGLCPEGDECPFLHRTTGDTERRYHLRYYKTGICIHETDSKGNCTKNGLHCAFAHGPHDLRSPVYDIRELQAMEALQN
# B1: 133975656_133975776_5164_3pUTR_ENSG00000205060_ENST00000378509|human|control|control (ssRNA)
# RNA: GGGAGUUCUACAGUCCGACGAUCCAUUUCUCUGUCCGUUUAGGUCAAUGCCAACUGGUCCACCAGUGAACAUGUCCACCGGCCCUGAGCUAACUCAUUGGUUUAUUAUUCCUGACCUAAGGUGUUUUACUUCCCCUCUCCAUACAACAGAGGAUUGAGCAUCA
# B2: chr1:39494447:39494448:+_ENSG00000168653_ENST00000372967|hu_mus|hu_hu_hu_mus_False|18_98 (ssRNA)
# RNA: GGGAGUUCUACAGUCCGACGAUCGCACCGAGCGGCGAUCUUGUAGGGCUGUUCUGCGCUUAGGAACAUAAAGUGCCGGUCCAGGCUGAUGCCCAGCUUUUUCUGUAUGUCAAGGAAAGGCAUGGCCCUGCAGUGCCCUUGUCACAACAGAGGAUUGAGCAUCA
# B3: chr20:43533646:43533647:+_ENSG00000166913_ENST00000353703|hu_hu|motif|central (ssRNA)
# RNA: GGGAGUUCUACAGUCCGACGAUCGAAAUUUAGUGCCAGACCAAGACGAAUUGGGUGUGUAGGCUGCAUUUCUUUCUUACGGAUUUCAAAUGCUUCCUGGUAAGCCUGCUGGGAGUUCGACACAGUGGUUUGUUUGUUGUCUCCCAACAGAGGAUUGAGCAUCA
# B4: chr11:77340908:77340909:-_ENSG00000074201_ENST00000525064|hu_hu|hu_hu_hu_mus_True|8_8 (ssRNA)
# RNA: GGGAGUUCUACAGUCCGACGAUCGUUUGGAUCCCUGGACACCGCAUGUAAACUAAUGGUGGGGUAUUCCAGUGAGAAUCCUAAUCCCGAACCAUCUAACCAGGACAGGCGGCUCUCCGCGAUGUAAAGGGUACCAGUGCCGAGCAACAGAGGAUUGAGCAUCA
# B5: 135097835_135097955_579_3pUTR_ENSMUSG00000040731_ENSMUST00000036125|mouse|control|control (ssRNA)
# RNA: GGGAGUUCUACAGUCCGACGAUCAAGUCCAUGUUGGAGCCACGCAGAGGAGGGCCAUCUCGAAAGCGACUCCCCAUUGGAGGGCCUGCUCGCCGGUCCCCAGGGCGACUGCCCCCCCUACCCCCUAAGAAGUCAUCCCUGUAGCAACAGAGGAUUGAGCAUCA
# B6: chr3:57569730:57569731:-_ENSG00000168374_ENST00000303436|hu_mus|FALSE|FALSE (ssRNA)
# RNA: GGGAGUUCUACAGUCCGACGAUCAUAUUCUACUGUUUCCACAUUAAAACCAAUGGUAGGAAUGGUGGUGACUAUUUCCCCUAAUUUCAGUUUAUACAGAAUUGUCGUCUUGCCAGCAGCAUCCAAUCCAACCAUCAAAAUGCGCAACAGAGGAUUGAGCAUCA
# B7: chr18:9954606:9954607:+_ENSG00000101558_ENST00000400000|hu_mus|FALSE|FALSE (ssRNA)
# RNA: GGGAGUUCUACAGUCCGACGAUCCCAUUUCCCCCACAGAAAACCUCUUGGCAUUUCCUGAAUGAGUGGGAUUAGCAAUCUAAAUAAAUCAUAUUUCAAGAGGUAACAGCAACAGAUAAAAUUUAAAGGAAUUAUUAAAAUAACCAACAGAGGAUUGAGCAUCA
# B8: chr19:16212804:16212805:+_ENSG00000167460_ENST00000300933|hu_mus|hu_hu_hu_mus_False|48_58 (ssRNA)
# RNA: GGGAGUUCUACAGUCCGACGAUCAACAAUUCUGGAGUGAAGGAAAGAUGUAACAUGGAACAGCAUUAAAGCUCAGUAUUACUAUAUGUGGGUAAUUAUGAUCACCCCAGCAUUCUCGCUUGGAAUGCUUAAAGACAAUCUGUUCAACAGAGGAUUGAGCAUCA
# B9: chr12:493273:493274:-_ENSG00000073614_ENST00000399788|hu_mus|hu_hu_hu_mus_False|48_58 (ssRNA)
# RNA: GGGAGUUCUACAGUCCGACGAUCUUUUCUCUCCACCACAGGGAUCUUCAAUGUAGAUCCUUGAAGUUCCCAAAAUUUUGCUAGUUGAUCCAAGAAAUCCAAUCUUACUCUAGUCAUUGCCUCAAGUUCAUUCAGGCGCUGGACCAACAGAGGAUUGAGCAUCA
# B10: 36138064_36138184_3590_3pUTR_ENSG00000100320_ENST00000405409|human|control|control (ssRNA)
# RNA: GGGAGUUCUACAGUCCGACGAUCAAAGCAAAAGCAAAAUCCUCCCUGCCCCCAUUCCCUAGAACUGUGAAAGCCCGCAUCCCAUUCCCCGCUCCUCUAACUAAAAUAUUUAUAUACAUACAACAAAAAUUGUCUUAACAGCAACAACAGAGGAUUGAGCAUCA
# B11: chr9:42776432:42776433:-_ENSMUSG00000059495_ENSMUST00000165665|mus_hu|FALSE|FALSE (ssRNA)
# RNA: GGGAGUUCUACAGUCCGACGAUCUAACAAAUUUAUAGUCAAGAAAAUAAAAUUUGCUUUCCUCUCCCACCCAAAUCCCAACCCUCAAUAGAAAAGACGACAAUGGAAGAAAACACACCCAUUUUCAAGUGCCUGCUAUUUAGUCAACAGAGGAUUGAGCAUCA
# B12: chr18:9954606:9954607:+_ENSG00000101558_ENST00000400000|hu_hu|FALSE|FALSE (ssRNA)
# RNA: B7 RNA with C24A, A26C, U27A, C30U, C36A, A37G, A41U, A129G
# B13: 104554200_104554320_324_3pUTR_ENSMUSG00000032621_ENSMUST00000074616|mouse|control|control (ssRNA)
# RNA: GGGAGUUCUACAGUCCGACGAUCAUCAGAUCCAUACAAAGAAACAAAUAAGAAGAACAUAAGGCUUUCCUUUUAUCCUGCUCUAUUAGGAAAAAUAAAAGUGAGCAAAACUUCAAAGACUAACAAUCUCAUUAAUGGAACAUUCAACAGAGGAUUGAGCAUCA
# B14: chr2:73656703:73656704:-_ENSMUSG00000027104_ENSMUST00000100009|mus_hu|FALSE|FALSE (ssRNA)
# RNA: GGGAGUUCUACAGUCCGACGAUCAAGAAAUGGAAGUGGGAAGAAAGAUUCAGUAACACCCCCAUUUAUUAAAACACCAGCAAAUUAAAAGUGAAAUAAAUCACAAUGAAUUAUAAUACAAUUUACACAUUGAGCACAGAAAAACAACAGAGGAUUGAGCAUCA
# B15: 54572216_54573035_2393_CDS_ENSG00000067248_ENST00000251636|human|control|control (ssRNA)
# RNA: GGGAGUUCUACAGUCCGACGAUCAUCUUCAAGAUGAAAAACCUCAACAGGAUAACUUCUUCCUGAAAUUCUGAGAAUGGGGCAGUGUGUGAAAUAUGUAGAAAAUUUUUCGCUGUCCACAGUGGCACUCAUUAGAAUCAAGUGCAACAGAGGAUUGAGCAUCA
# B16: chr19:16212804:16212805:+_ENSG00000167460_ENST00000300933|hu_mus|hu_hu_hu_mus_False|8_78 (ssRNA)
# RNA: GGGAGUUCUACAGUCCGACGAUCAACAAUUCUGGAGUGAAGGAAAGAUGUAACAUGCAAUUAAUUAAAAGCUCAGUCAGAAGGCACAUGGGCAACAAUGAUCACCCCAGCAUUCUCGCUUGGAAUGUGCUUGAGAAAUCUGUUCAACAGAGGAUUGAGCAUCA
# B17: chr3:75345182:75345183:-_ENSMUSG00000027835_ENSMUST00000161137|mus_hu|FALSE|FALSE (ssRNA)
# RNA: GGGAGUUCUACAGUCCGACGAUCAUGUGGUCUCAGCUUCAUUCUUCAUCUCUUCCAUUGUCAUCCUCAUUCAAAAGCCAACUACAGUUGAAAAAGCAGUGCUAAAAUGCAGAGGAAUCUUCAUUCACUGCAAUAUUUCUUCUCCAACAGAGGAUUGAGCAUCA
# Biological target: T1, UNK ZnF1-3
# Assay: nsRBNS (natural sequence RNA bind-n-seq); RBNS binding buffer (assumed for nsRBNS): 25 mM Tris pH 7.5, 150 mM KCl, 3 mM MgCl2, 0.01% Triton X-100, 500 ug/ml BSA, 20 U/ml SUPERase-In, 4 C; UNK is unkempt and MSI1 is Musashi-1; names of the RNAs are library labels; protein concentration not given here; high values mean tight binding
row,Binder,binding signal
1,B1,0.604 enrichment R
2,B2,0.479 enrichment R
3,B3,0.731 enrichment R
4,B4,1.2 enrichment R
5,B5,0.982 enrichment R
6,B6,0.905 enrichment R
7,B7,4.49 enrichment R
8,B8,0.913 enrichment R
9,B9,0.927 enrichment R
10,B10,3.79 enrichment R
11,B11,4.14 enrichment R
12,B12,3.36 enrichment R
13,B13,0.765 enrichment R
14,B14,4.55 enrichment R
15,B15,1.16 enrichment R
16,B16,1.42 enrichment R
17,B17,1.23 enrichment R
